Experimental findings from PubChem BioAssay (NCI) are described below.

Test systems include DU-145 prostate; K-562 leukemia; MALME-3M melanoma; MDA-MB-231 breast; RXF 393 renal; SF-268 CNS; SF-295 CNS; SF-539 CNS; UACC-257 melanoma; M14 melanoma.
Common to all, as to test: NCI-60 one-dose screen, 48 h (100 = growth as untreated, 0 = no growth, -100 = all killed)
Settings in all cases: 10 µM unless noted

Molecules are shown by their SMILES. This is part of a sample that, as a whole, favours compounds with a hit. Of some 83,000 tested, about 20% had one in any assay.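 Values shown are percent growth following 48 h exposure of cells in 96-well plates to a single concentration of compound; below 10 was considered active.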 Unmarked numbers belong to inactive results. Activity calls are given as the source filed them.

Regarding `CC(=O)Nc1ccc(S(=O)(=O)Nc2ccc(-c3ccc4c(c3)NC(=O)/C4=C\c3ccc[nH]3)cc2)cc1`, the growth was 93.4% with DU-145 prostate; 64.8% in the test on K-562 leukemia; 92.5% in the test on MALME-3M melanoma; 88.7% in the test with MDA-MB-231 breast; 107% in the test on RXF 393 renal; 112% in the test on SF-268 CNS. The growth in the test with SF-295 CNS is 94.9%; in the test on SF-539 CNS, 84%; in the test with UACC-257 melanoma, 102%; in the test on M14 melanoma, 100%.
As to `Cc1ccc(Cl)cc1NC(=O)Nc1nc2ccc([N+](=O)[O-])cc2s1`, the growth in the test on DU-145 prostate is 18.6%; in the test with K-562 leukemia it was 1.86% (active); with MALME-3M melanoma, -24.4% (active); in the test on MDA-MB-231 breast, -42.2% (active); in the test on RXF 393 renal it was -22.7% (active); in the test on SF-268 CNS, 27.5%. Further, the growth was -45.4% (active) in the test with SF-295 CNS, -33.9% (active) in the test with SF-539 CNS, -20.9% (active) in the test on UACC-257 melanoma and -33.5% (active) in the test on M14 melanoma.
As for `Nc1ccc(-c2ccc3ncnc(N4CCc5cc(F)c(Cl)cc54)c3c2)cn1`, the growth is 5.3% (active) in the test on DU-145 prostate; 12.9% with K-562 leukemia; 3.74% (active) with MALME-3M melanoma; 18.4% with MDA-MB-231 breast; -19.2% (active) in the test with RXF 393 renal; 24% in the test on SF-268 CNS. In addition, the growth is 7.68% (active) in the test on SF-295 CNS, 24.9% in the test with SF-539 CNS, 43.1% with UACC-257 melanoma and 13.5% with M14 melanoma.
With `COc1ccc(-c2nc3ccc(-c4nnc(SCC(=O)Nc5ccc(/C(C)=N\O)cc5)o4)cc3[nH]2)cc1`, the growth with DU-145 prostate is 71.7%; in the test on K-562 leukemia it was 32.4%; in the test on MALME-3M melanoma, -20.5% (active); in the test on MDA-MB-231 breast, 56%; in the test with RXF 393 renal, -45.2% (active); in the test on SF-268 CNS, 49.4%. Moreover, the growth in the test on SF-295 CNS is 97.7%; in the test with SF-539 CNS, -53.4% (active); with UACC-257 melanoma, 50.4%; in the test on M14 melanoma it was 28.5%.
`Cc1ccc(C(=O)Nc2cc(-c3ccccc3)cc(C(F)(F)F)c2)cc1C#Cc1cnc2cccnn12`: the growth was 84.8% with DU-145 prostate; 5.94% (active) with K-562 leukemia; 39% in the test with MALME-3M melanoma; 57.3% in the test on MDA-MB-231 breast; 73.7% with RXF 393 renal; 91.9% in the test on SF-268 CNS. The growth in the test with SF-295 CNS was 68%; in the test with SF-539 CNS, 63.8%; in the test on UACC-257 melanoma, 65.8%; in the test on M14 melanoma, 36.8%.
`CCCn1c(NC(=O)c2cccc(C(N)=O)c2)nc2cc(CN3CCCCC3)ccc21`: the growth in the test on DU-145 prostate was 103%; with K-562 leukemia, 72.3%; in the test on MALME-3M melanoma, 98%; in the test on MDA-MB-231 breast it was 142%; in the test with RXF 393 renal it was 64.5%; in the test with SF-268 CNS, 111%. The growth with SF-295 CNS was 107%; in the test on SF-539 CNS, 107%; with UACC-257 melanoma, 113%; in the test with M14 melanoma, 13.8%.
As to `COc1c(B(O)O)cccc1-c1nc2ccc3cn[nH]c3c2c2c1CCCC2`, the growth is 69.1% with DU-145 prostate; 74.7% in the test on K-562 leukemia; 87% with MALME-3M melanoma; 25.3% with MDA-MB-231 breast; -30.3% (active) in the test on RXF 393 renal; 50.3% in the test with SF-268 CNS. The growth in the test on SF-295 CNS is 70%; in the test on SF-539 CNS it was 9.76% (active); in the test on UACC-257 melanoma, 83.9%; with M14 melanoma, 88.4%.
Regarding `Clc1ccccc1Nc1nnc(-c2c[nH]c3ccccc23)o1`, the growth in the test with DU-145 prostate is 21.5%; with K-562 leukemia, 6.76% (active); in the test with MALME-3M melanoma, 41.9%; in the test on MDA-MB-231 breast it was 16%; with RXF 393 renal it was -5.74% (active); in the test on SF-268 CNS, 48.5%. The growth in the test on SF-295 CNS was 9.04% (active); in the test on SF-539 CNS it was -43.6% (active); in the test on UACC-257 melanoma, 65%; in the test with M14 melanoma it was 22.8%.
Consider `COc1ccc(N=Nc2c(N)nn3c(N)c(C#N)c(-c4ccc(C)cc4)nc23)cc1`, for which the growth in the test on DU-145 prostate was 42.2%; in the test on K-562 leukemia, 36.1%; in the test on MALME-3M melanoma, 93.7%; in the test with MDA-MB-231 breast, 42.4%; in the test with RXF 393 renal, 65.1%; in the test on SF-268 CNS, 67.5%. Moreover, the growth with SF-295 CNS is 58.1%; in the test with SF-539 CNS it was 52.4%; in the test with UACC-257 melanoma, 92.7%; in the test with M14 melanoma, 61.6%.
Consider `CC1=C(C(=O)Nc2ccccc2)C(c2ccc3ccccc3c2)n2c(nc3ccccc32)N1` (stereo not given), for which the growth with DU-145 prostate is 46.2%; in the test with K-562 leukemia it was 43.8%; in the test on MALME-3M melanoma, 72.5%; in the test on MDA-MB-231 breast it was 5.61% (active); with RXF 393 renal it was 53.3%; with SF-268 CNS, 72.5%. Moreover, the growth in the test on SF-295 CNS is 37%; in the test with SF-539 CNS it was 81.8%; in the test on UACC-257 melanoma, 81.1%; in the test with M14 melanoma, 66.6%.
Turning to `NS(=O)(=O)c1ccc(Nc2nc(SCC(=O)c3ccc(F)cc3)nc3ccccc23)cc1`, the growth is 52.9% with DU-145 prostate; 24.1% in the test with K-562 leukemia; 31.7% with MALME-3M melanoma; 51.7% in the test on MDA-MB-231 breast; 63.5% with RXF 393 renal; 46.8% in the test on SF-268 CNS. Further, the growth in the test on SF-295 CNS was 59.9%; in the test with SF-539 CNS it was 53.2%; in the test on UACC-257 melanoma it was 77.9%; in the test with M14 melanoma, 56%.
Take `COc1cc(CNC(=O)C[C@H](C)CCC=C(C)C)ccc1OCc1cn(-c2ccc(Cl)c(Cl)c2)nn1`: the growth was 76.8% in the test on DU-145 prostate; 51.9% in the test with K-562 leukemia; 77.4% with MALME-3M melanoma; 75.7% in the test on MDA-MB-231 breast; 74.8% in the test on RXF 393 renal; 58.4% in the test on SF-268 CNS. For the same compound, the growth with SF-295 CNS is 80.5%; in the test with SF-539 CNS, 5.3% (active); with UACC-257 melanoma, 91%; with M14 melanoma it was 89%.
`Cc1ccc(Cl)cc1NC(=O)N/C(N)=N/c1nc2ccccc2s1`: the growth with DU-145 prostate is -35% (active); in the test on K-562 leukemia it was 4.45% (active); in the test on MALME-3M melanoma, 15.6%; in the test with MDA-MB-231 breast it was -42.7% (active); in the test with RXF 393 renal, -28.5% (active); in the test on SF-268 CNS, 15.4%. Also, the growth is -49.6% (active) in the test on SF-295 CNS, -51.2% (active) with SF-539 CNS, 44.8% in the test with UACC-257 melanoma and -17.1% (active) with M14 melanoma.
